DT40 TDP1 no CPT – qHTS for Inhibitors of human tyrosyl-DNA phosphodiesterase 1 (TDP1): qHTS in cells in absence of CPT; DT40 Tdp1-/- hTDP1 cells, no CPT, ATP luminescence, 48 h; Potency, µM (highest dose often 46.2 µM), inactives show at the highest dose activity change, negative = growth inhibition, actives largely listed as inhibitors; 420,000 tested, 15% active; AID 686978, 2013; further: potency means the concentration at half of the fitted maximal effect; nearly all actives have a fitted effect of over 55% in size
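Compound effects on proliferation are scored in DT40 Tdp1-/-;hTDP1 cells in the absence of CPT. ATP levels (CellTiter-Glo luminescence) are recorded after a ≥48 hr, 37 °C incubation.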
HT1080 IDH1KD tx – toxicity to HT-1080 IDH1 knockdown cells (counter line). HT-1080 IDH1 knockdown viability, ATP luminescence, 48 h. Potency, µM (top dose mostly 46.1 µM), inactives show at the highest dose activity, negative = toxicity, actives largely listed as cytotoxic. 360,000 tested, 2% active;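 further: potency means the concentration at half of the fitted maximal effect; 0% = DMSO wells and -100% = cell-free medium wells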
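Luminescent ATP read-out (CellTiter-Glo, 10 min at room temperature) after 48 h compound exposure at 37 °C gave viability of IDH1-knockdown HT-1080 cells. Activity was normalised to DMSO and cell-free wells, then fitted as concentration-response curves.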
HT1080NT lethal – kills 2HG-producing HT-1080-NT fibrosarcoma cells; HT-1080-NT fibrosarcoma viability, CellTiter-Glo ATP luminescence, 48 h; Potency, µM (top dose mostly 46.1 µM), inactives show at the top dose activity, negative = less viability, actives largely listed as cytotoxic; 360,000 tested, 1.6% active; AID 686970;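 further: NT is the 2HG producing partner of a matched IDH1 knockdown line; potency means the concentration at half of the fitted maximal effect; 0% = DMSO-treated cells and -100% = media-only wells without cells; nearly all actives have a fitted effect of over 55% in size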
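Luminescent CellTiter-Glo readout after 48 hours of compound exposure at 37 degrees C defined viability of HT-1080-NT cells. Activity was normalized to DMSO wells and cell-free media wells; concentration-response curves were fitted and assigned curve classes.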
IL1B secr inh – inhibitors of inflammasome signaling (IL-1 beta secretion) | THP-1 LPS/ATP IL-1B secretion, AlphaLISA, 16 h; stronger effect = lower value | 360,000 tested, 4.7% active | activity change, % at 57.5 µM; in the data active means activity change below about -50%; inconclusive means mostly about -30% to -49%
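Secreted IL-1B measured by AlphaLISA bead assay after 16 h compound exposure of THP-1 cells; compounds (final up to 57.5 uM) added 1 h before LPS (250 ng/mL) and ATP (1.25 mM) stimulation; lower signal means less secretion.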
TDP1 cell CPT – growth inhibition of DT40 Tdp1-/-;hTDP1 cells with camptothecin (screen for TDP1 inhibitors). chicken DT40 Tdp1-/-;hTDP1 cells + 20 nM CPT, ATP luminescence, 48 h. Potency, µM (series often up to 46.2 µM), for inactives: at the top dose activity change, negative = growth inhibition, usual class: inhibitors. 420,000 tested, 12% active; further: potency means the concentration at half of the fitted maximal effect; nearly all actives have a fitted effect of over 55% in size
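Chicken DT40 Tdp1-/- cells stably complemented with human TDP1 were seeded at 400 cells/well in medium containing 20 nM camptothecin, exposed to pin-transferred compounds, and grown at 37 °C for at least 48 hr. Viability was read as ATP luminescence.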
ELG1 DNA repair – blocks ELG1-dependent DNA repair in HEK293T cells; Potency, µM (highest dose often 46.1 µM), without a hit: top-dose activity change, negative = inhibition, usual class: inhibitors; AID 504467; 330,000 tested, 2.3% active; HEK293T ELG1-luciferase reporter, luminescence, 16 h; DNA damage induced by 5-fluorouridine; further: potency means the concentration at half of the fitted maximal effect; nearly all actives have a fitted effect of over 55% in size
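HEK293T cells expressing luciferase-tagged ELG1 (2,000/well) received 5-Fluorouridine plus compound or DMSO for 16 hr at 37 °C. Luciferase was read by ONE-Glo luminescence after 30 min at room temperature.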
Active calls of the source: *; u = inconclusive; x = no result given. Most compounds without a hit are left out; they make up all but 19% or so of the library. Unless noted, the call rests on the fitted dose curve; in most records, active means well fitted curve in the direction sought with a large enough effect; inconclusive means small, poorly fitted or top-dose-only effect, or another doubt; inactive means no such curve, though single readings can be large; an effect the other way counts as inactive or inconclusive. Unless noted, on the % scale 0 is the no-effect control and ±100 the full control effect.

SMILES	DT40 TDP1 no CPT	HT1080 IDH1KD tx	HT1080NT lethal	IL1B secr inh	TDP1 cell CPT	ELG1 DNA repair
CCOC(=O)CCC(=O)Nc1ccc(S(=O)(=O)N2CCc3ccccc32)cc1	3%	3%	12%	0	2%	-11%
Cc1cc(C(=O)COC(=O)Cc2n[nH]c(=O)c3ccccc23)c(C)n1-c1ccc2c(c1)OCO2	21µM*	-3%	-4%	27	18µM*	13µM*
C/C=C(\C)C(=O)N1CCC(C(=O)c2ccccc2)CC1	7%	8%	22%	-5	-25%	1%
O=C(CSc1nccn1C1CCCC1)Nc1cccc(F)c1	-21%	x	x	x	-30%	x
O=C(CSc1nncc2ccccc12)Nc1ccc(C(=O)O)cc1	30%	-1%	-5%	19	-10%	u
CC1(C2CC2)NC(=O)N(CC(=O)N2CCN(c3cccc(C(F)(F)F)c3)CC2)C1=O (centres undefined)	12µM*	1%	-2%	-3	15µM*	u
CCOC(=O)[C@H]1[C@H]2COc3ccc(C)cc3[C@@H]2N2C(=O)c3cc(OC)c(OC)cc3NC(=O)[C@@]12C	u	-13%	-8%	-15	u	20%
COc1ccc2nc3cc(Cl)ccc3c(Nc3ccc(O)c(CN4CCN(C)CC4)c3)c2c1	1.5µM*	16µM*	u	-114*	1.8µM*	x
Cc1oc(-c2ccc(Cl)cc2)nc1CS(=O)CC(=O)NCCCN1CCN(Cc2ccccc2)CC1 (centres undefined)	u	u	u	-80*	15µM*	u
O=C(CCCc1nc(-c2ccccc2)no1)Nc1cc(C(F)(F)F)cc(C(F)(F)F)c1	23µM*	x	x	x	u	x
O=C1CCC(C(=O)OCc2nnc(-c3ccccc3)o2)=NN1	-3%	-1%	-2%	-3	-7%	u
COc1ccc(CNC(=O)[C@H](Cc2ccccc2)NC(=O)CC[C@H]2O[C@@H](n3ccc(=O)[nH]c3=O)[C@H](O)[C@@H]2O)cc1	18%	5%	3%	23	3%	x
O=C(Cn1ncc2c3ccccc3n(Cc3ccccc3)c2c1=O)N1CCN(c2ncccn2)CC1	u	-24%	-7%	-1	-22%	u
CCN(CC)S(=O)(=O)c1ccc2oc(C(=O)N3CCCCCC3)c(C)c2c1	9.2µM*	-13%	-20%	30	u	u
O=C(CSc1nc2c([nH]c3ccccc32)c(=O)n1-c1cccc(Cl)c1)N1CCCC1	0%	x	x	x	9%	x
CC(C)CN1CCC(=O)N([C@H](CSc2ccc(Br)cc2)Cc2ccccc2)CC1	18µM*	-5%	-1%	-53*	15µM*	-15%
COC(=O)CN1C(=O)C(O)(CC(=O)c2cccc(Br)c2)c2ccccc21 (centres undefined)	u	-4%	-22%	12	29µM*	15%
CC(C)OCCCNc1sc(S(=O)(=O)c2ccccc2)nc1S(=O)(=O)c1ccc(Cl)cc1	18µM*	x	x	x	u	x
O=C(COc1ccc(F)cc1)Nc1cc(S(=O)(=O)N2CCCCC2)ccc1N1CCCCC1	18µM*	-5%	-3%	-6	13µM*	u
Cc1noc(NS(=O)(=O)c2ccc(NS(=O)(=O)c3ccc(Cl)cc3)cc2)c1C	-8%	0%	-1%	12	0%	16%
Cc1onc(-c2ccccc2)c1-c1ccnn1C(=O)NC(C)C	u	14%	23%	-60*	-21%	-1%
CN1C(=O)c2ccccc2Sc2ccc(NC(=O)COc3ccccc3)cc21	2.9µM*	x	x	x	4.1µM*	x
Cc1ccc(O)c(C(CC(=O)NC2CCCCC2)c2ccccc2)c1 (centres undefined)	23µM*	-21%	-8%	u	-67%	-2%
NCCCNC(=O)Cn1c(=O)c2c3c(sc2n(Cc2ccccc2)c1=O)CCCC3	u	-10%	-3%	3	21µM*	-6%
CCOC(=O)c1c(NC(=O)C2c3ccccc3Oc3ccccc32)sc(C)c1CC	-6%	x	x	x	12%	x
SMILES	DT40 TDP1 no CPT	HT1080 IDH1KD tx	HT1080NT lethal	IL1B secr inh	TDP1 cell CPT	ELG1 DNA repair
Clc1ccc2c(NCCNC3CCCCC3)ccnc2c1	15µM*	21µM*	15µM*	-95*	16µM*	x
O=C(C1CCC(CNS(=O)(=O)c2ccc(Br)s2)CC1)N1CCN(c2ccccc2)CC1 (centres undefined)	u	x	x	x	4.6µM*	x
CCOC(=O)c1cccc(OCC(O)CNCCOc2ccccc2F)c1 (centres undefined)	0%	-15%	-15%	-4	6%	5%
COC(=O)CN=Cc1c(C)[nH]n(-c2ccccc2)c1=O	-2%	-4%	-2%	0	-4%	2%
COc1ccc(-c2csc(NC(=S)NC(=O)c3ccc4ccccc4c3)n2)cc1OC	u	6%	15%	11	u	-7%
COc1ccccc1CN(C)C(=O)c1cc(C)nc2ccccc12	16µM*	-2%	-2%	29	16µM*	-29%
CCc1cc(C(=O)NCCN2Cc3ccccc3OC(c3ccsc3)C2)n(C)n1 (centres undefined)	21µM*	x	x	x	u	x
COC(=O)c1ccccc1NC(=O)[C@H]1O[C@@H]2OC(C)(C)O[C@@H]2[C@H]2OC(C)(C)O[C@H]21	-28%	x	x	x	11%	x
O=C(CN1CCCc2ccccc21)Nc1cccc(S(=O)(=O)N2CCOCC2)c1	u	0%	0%	2	u	0%
COc1ccc(S(=O)(=O)NCC(c2cccs2)N2CCc3ccccc3C2)cc1 (centres undefined)	u	-3%	0%	-3	-25%	13%
CSCc1ccc(C(=O)OCC(=O)NC2CCCC2)o1	4%	-2%	1%	4	-15%	x
CSc1cccc(NC(=O)Nc2ccccc2OCc2cc(=O)n3cc(C)ccc3n2)c1	21µM*	x	x	x	23µM*	x
COc1ccc(/C=C(\NC(=O)c2ccccc2)C(=O)N2CCC(C)CC2)cc1	u	-2%	-1%	0	-23%	-6%
N#CCCN1CCN(S(=O)(=O)c2ccc(C3CCCCC3)cc2)CC1	-13%	-3%	-4%	0	13µM*	6%
CCN(CC)c1ccc(NC(=O)c2ccccc2Br)cc1S(=O)(=O)Nc1ccccc1OC	10µM*	2%	0%	-60*	12µM*	-4%
COc1cc(SC)ccc1C(=O)Nc1ccncc1	13µM*	-3%	12%	u	16µM*	-2%
COc1ccc(SCC(O)Cn2c3ccccc3c3ccccc32)c(OC)c1 (centres undefined)	u	u	u	-12	u	x
Cc1cc(NC(=O)c2cc(-c3ccccc3C)nc3ccccc23)no1	21µM*	3%	-8%	26	u	-19%
CC1CCc2sc(C(=O)NC3CCN(Cc4ccccc4)CC3)cc2C1 (centres undefined)	13µM*	u	-21%	-59*	21µM*	-7%

Bioassay records from PubChem BioAssay.
